This test is described as follows: Vero E6 cell cytotoxicity, dose response, cytotoxicity control (AID 540298).

Entries with a potency or affinity are not part of this list. Activity calls are given as the source filed them. No rule for the calls is given here.

For the compound `CC(c1ccccn1)N(CCN(C)C)C(=S)Nc1cccc(F)c1` (stereo not given), the result was inactive.
The same measure for `CCOC(=O)c1c(CN(C)C)oc2cc(CN(C)C)c(O)c(CSc3ccccc3)c12`: “inactive”; for `COc1ccc(N2CCN(CCCN)CC2)cc1`: “inactive”; for `Cc1ccc(N2C(=O)C(CC(=O)Nc3cccc(F)c3)N(C3CC3)C2=O)cc1` (stereo not given): “inactive”.
`CN(C)c1cccc2c(C=C(C#N)C#N)ccc(N(C)C)c12`: the outcome was inactive.

These data come from PubChem BioAssay AID540298 (Southern Research Specialized Biocontainment Screening …, 2011).
